Results filed as inconclusive are left out. The source made the active and inactive calls. Calls come from the whole dose curve; as a rule, active = well fitted inhibition curve with a large enough effect; inconclusive = small, poorly fitted or top-dose-only effect; inactive = flat fitted curve, though single readings scatter.

Common to all, as to assay: qHTS profiling for inhibitors of Plasmodium falciparum proliferation (AID 504749); note: nearly all actives have a fitted effect of over 60% in size
Holding throughout (conditions): P. falciparum in erythrocytes, SYBR Green DNA, 72 h; series mostly up to 28.7 µM

Assay [1] concerns CP247. Summed up: (§1)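 SYBR Green fluorescence of parasite DNA, read after lysis and overnight dark incubation, measured growth over 72 h in erythrocyte culture at 0.3% parasitemia and 2.5% hematocrit. Data normalised to DMSO and 0.29 uM artemisinin, with plate-drift correction.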
For assay [2], the system named is CP250. Summed up:
as §1

Assay [3] concerns CP252. The procedure, abridged:
as §1

In assay [4] the test system is CP256. The procedure, abridged: as §1
For assay [5], the system named is CP260. The procedure, abridged:
as §1

The subject of assay [6] is CP262. The procedure, abridged:
as §1

Assay [7] has as its system CP265. Summed up: as §1
In assay [8] the test system is CP266. The procedure, abridged:
as §1

The subject of assay [9] is CP268. The procedure, abridged: as §1
The test system of assay [10] is CP269. Summed up: as §1
Assay [11] concerns CP286. The procedure, abridged:
as §1

For assay [12], the system named is CP291. Summed up: as §1
Assay [13] relates to CP297. Summed up:
as §1

The test system of assay [14] is CP305. Summed up: as §1
Assay [15] deals with CP325. Summed up: as §1
In assay [16] the test system is CP329. The procedure, abridged: as §1
In assay [17] the test system is CP335. The procedure, abridged: as §1
For assay [18], the system named is DFO2036. Summed up:
as §1

For assay [19], the system named is DIV14. The procedure, abridged:
as §1

Assay [20] relates to CP315. Summed up:
as §1
Potency is the fitted concentration of half-maximal effect.

As to `CCCCNc1ccc(C(=O)OCCOCCOCCOCCOCCOCCOCCOCCOCCOC)cc1`, the Potency entry in assay [1], in assay [2], in assay [3], in assay [4], in [5] and in [6] was “inactive” in each case. For the same molecule, the Potency result in assay [7], in assay [8], in assay [9], in [10], in assay [11] and in [12] was “inactive” each time. In addition, the Potency result in [13], in assay [14], in assay [15], in assay [16], in assay [17] and in [18] was “inactive” in each case.
Regarding `O=C1C(CCS(=O)c2ccccc2)C(=O)N(c2ccccc2)N1c1ccccc1` (configuration not stated), the Potency result in [1], in [2], in [3], in assay [4], in assay [5] and in assay [6] was “inactive” in each case. In addition, the Potency result in [7], in assay [8], in [9], in assay [10], in assay [11] and in assay [12] was “inactive” each time. For the same molecule, the Potency result in [13], in [14], in [15], in assay [16], in assay [17] and in assay [18] was “inactive” throughout. Moreover, in assay [19], the Potency entry was “inactive”.
For `COc1cc(C(=S)N2CCOCC2)ccc1O`, the Potency entry in assay [1], in [2], in assay [3], in assay [4], in assay [5] and in assay [6] was “inactive” each time. The Potency entry in assay [7], in assay [9], in assay [10], in assay [11], in assay [12] and in [13] was “inactive” in each case. The Potency entry in assay [14], in assay [20], in assay [15], in assay [16], in assay [17] and in assay [18] was “inactive” each time. For the same molecule, in assay [19], the Potency result was “inactive”.
In the case of `C/C=C/C=N/NC(=O)c1ccncc1`, the Potency result in [1], in [2], in assay [3], in assay [4], in assay [5] and in [6] was “inactive” each time. The Potency result in assay [7], in assay [8], in assay [9], in [10], in [11] and in [12] was “inactive” throughout. The Potency entry in assay [14], in assay [20], in assay [15], in [16], in [17] and in [18] was “inactive” each time. Further, in assay [19], the Potency result was “inactive”.
Regarding `CC(=O)Nc1ccc(OC(=O)c2ccccc2OC(C)=O)cc1`, the Potency result in assay [1], in assay [2], in assay [3], in assay [4], in [5] and in assay [6] was “inactive” throughout. Further, the Potency entry in [7], in assay [9], in assay [10], in [11], in assay [12] and in assay [13] was “inactive” in each case. In addition, the Potency result in [14], in assay [20], in [15], in [16], in [17] and in assay [18] was “inactive” throughout. The Potency result in assay [19] is “inactive”.
With `CCC(C(=O)OCCOCCN(CC)CC)c1ccccc1` (configuration not stated), the Potency entry in assay [1], in assay [2], in [3], in assay [4], in [5] and in assay [6] was “inactive” throughout. Besides, the Potency entry in assay [8], in [9], in assay [10], in assay [11], in [12] and in [14] was “inactive” each time. The Potency entry in assay [20], in assay [15], in assay [16] and in [18] was “inactive” each time. Moreover, in [13], the Potency was 15100 nM (active).
Consider `CCCCCCCCCCCCCC(=O)OC(C)C`, for which the Potency result in assay [1], in [2], in [3], in assay [4], in assay [5] and in assay [6] was “inactive” each time. Further, the Potency entry in [7], in assay [8], in assay [9], in assay [10], in assay [11] and in assay [12] was “inactive” throughout. The Potency entry in [14], in assay [20], in assay [15], in assay [16], in [17] and in [18] was “inactive” throughout. In addition, the Potency result in assay [19] is “inactive”.
Consider `CCCCCCCCNC(C)C(O)c1ccc(SC(C)C)cc1` (configuration not stated), for which the Potency is 891 nM (active) in [1]; 891 nM (active) in assay [2]; 794 nM (active) in assay [3]; 1000 nM (active) in [4]; 355 nM (active) in assay [5]; 2130 nM (active) in assay [6]. The Potency is 1120 nM (active) in [7]; 1690 nM (active) in assay [8]; 1510 nM (active) in [9]; 1510 nM (active) in assay [10]; 1000 nM (active) in assay [11]; 1900 nM (active) in assay [12]. The Potency is 2690 nM (active) in assay [14]; 3010 nM (active) in assay [20]; 3010 nM (active) in assay [15]; 3010 nM (active) in assay [16]; 601 nM (active) in assay [17]; 675 nM (active) in [19].
With `CC(C)=CCOc1ccc(/C=C/C(=O)c2ccc(OCC=C(C)C)cc2OCC(=O)O)cc1`, the Potency entry in assay [1], in assay [2], in assay [3], in assay [4], in [5] and in [6] was “inactive” throughout. Besides, the Potency entry in [7], in assay [8], in [9], in assay [10], in assay [11] and in assay [12] was “inactive” each time. In addition, the Potency result in assay [13], in [14], in [20], in assay [15], in assay [16] and in [18] was “inactive” throughout.
As for `OC[C@H]1O[C@@H]2O[C@H]3[C@H](O)[C@@H](O)[C@@H](O[C@H]4[C@H](O)[C@@H](O)[C@@H](O[C@H]5[C@H](O)[C@@H](O)[C@@H](O[C@H]6[C@H](O)[C@@H](O)[C@@H](O[C@H]7[C@H](O)[C@@H](O)[C@@H](O[C@H]8[C@H](O)[C@@H](O)[C@@H](O[C@H]1[C@H](O)[C@H]2O)O[C@@H]8CO)O[C@@H]7CO)O[C@@H]6CO)O[C@@H]5CO)O[C@@H]4CO)O[C@@H]3CO`, the Potency entry in assay [1], in assay [2], in assay [3], in assay [4], in assay [5] and in assay [6] was “inactive” each time. For the same molecule, the Potency entry in assay [7], in [8], in [9], in [10], in assay [11] and in assay [12] was “inactive” throughout. In addition, the Potency entry in [14], in assay [20], in assay [15], in assay [16], in assay [17] and in assay [18] was “inactive” each time. The Potency entry in assay [19] is “inactive”.
`CN(Cc1ccc(C(C)(C)C)cc1)Cc1cccc2ccccc12`: the Potency result in [1], in assay [2], in [3], in assay [4], in assay [5] and in assay [6] was “inactive” each time. Further, the Potency result in assay [7], in assay [8], in assay [9], in assay [10], in [12] and in assay [13] was “inactive” in each case. The Potency entry in assay [14], in assay [20], in [15], in assay [16] and in [18] was “inactive” throughout.

Source of the values: PubChem BioAssay (NCATS).
